Data published in PubChem BioAssay (NCATS).
“And” between values parts separate entries of the source, which are not always exact repeats. Equal entries are not always repeated. Inconclusive results are not listed. Values without a mark were called inactive. The source made the active and inactive calls. The call rests on the fitted dose curve; in most records, active means well fitted curve in the direction sought with a large enough effect; inconclusive means small, poorly fitted or top-dose-only effect, or another doubt; inactive means no such curve, though single readings can be large; an effect the other way counts as inactive or inconclusive.

Legend:
[1] = biological target: Cellular tumor antigen p53 (Homo sapiens) (UniProt P04637); assay: Primary qHTS for small molecule compounds that upregulate eGFP-tagged delta133p53alpha (in N-terminal) cells. (AID 2060322); conditions: NCI-H358 eGFP-delta133p53alpha fluorescence, 24 h; activation: hits give high values; further: nearly all actives have a fitted effect of over 75% in size; further: potency means the concentration at half of the fitted maximal effect;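 on activation: series mostly up to about 56 µM; 0% = DMSO vehicle and 100% = reference activator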
In short: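 NCI-H358 cells pre-induced 24 h with 10 ng/ml doxycycline to express N-terminal eGFP-delta133p53alpha, then dosed 24 h at 37C without doxycycline; fixed, Hoechst-stained, GFP intensity by laser scanning cytometry, normalized to DMSO (0%) and 57.5 uM 5-azacytidine (100%).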

[2] = biological target: Aldehyde dehydrogenase, mitochondrial (Homo sapiens) (UniProt P05091); assay: qHTS for Inhibitors of the Aldehyde Dehydrogenase Family (ALDH2) Primary screen (AID 2061308);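 further: plate controls were vehicle for no effect and reference inhibitor for full effect; nearly all actives have a fitted effect of over 55% in size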
[3] = biological target: Retinaldehyde dehydrogenase 3 (Homo sapiens) (UniProt P47895); assay: qHTS for Inhibitors of the Aldehyde Dehydrogenase Family (ALDH1A3) Primary screen (AID 2061315);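 further: plate controls were DMSO vehicle for no effect and reference inhibitor for full effect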
[4] = BET inhibitor-based combinations targeting novel dependencies in MECOM-rearranged (r) AML: OCI-AML3 cell line (AID 2202232); conditions: Potency: OCI-AML3 viability; further: potency means the concentration at half of the fitted maximal effect; nearly all actives have a fitted effect of over 35% in size
In short: (§1)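 Viability of cells (500 per well) is scored by luminescent CellTiter-Glo at 48 hr post-dosing. Eleven-point titrations are normalized to DMSO and empty controls and reduced to AUC values.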

[5] = BET inhibitor-based combinations targeting novel dependencies in MECOM-rearranged (r) AML: MV-4-11 cell line (AID 2202233); further: nearly all actives have a fitted effect of over 45% in size; further: potency means the concentration at half of the fitted maximal effect
In short: (§2)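 Using pin-tool transfer, drugs were added in 11 doses to cells (500/well), incubated 48 hr, and assessed with CellTiter-Glo. Z-AUC is a mean-centring transformation applied separately to each screened line.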

[6] = BET inhibitor-based combinations targeting novel dependencies in MECOM-rearranged (r) AML: UCSD-AML1 cell line (AID 2202235); further: nearly all actives have a fitted effect of over 40% in size; further: potency means the concentration at half of the fitted maximal effect
In short: as §2

[7] = BET inhibitor-based combinations targeting novel dependencies in MECOM-rearranged (r) AML: AML-191 cell line (AID 2202236; further: nearly all actives have a fitted effect of over 35% in size; further: potency means the concentration at half of the fitted maximal effect)
In short: as §1

[8] = BET inhibitor-based combinations targeting novel dependencies in MECOM-rearranged (r) AML: AML-194 cell line (AID 2202237; further: nearly all actives have a fitted effect of over 40% in size; further: potency means the concentration at half of the fitted maximal effect)
In short: as §1

[9] = BET inhibitor-based combinations targeting novel dependencies in MECOM-rearranged (r) AML: HNT-34 cell line (AID 2202234); further: nearly all actives have a fitted effect of over 35% in size; further: potency means the concentration at half of the fitted maximal effect
In short: as §2

Sequence of Cellular tumor antigen p53 (Homo sapiens) (P04637 whole entry, looked up): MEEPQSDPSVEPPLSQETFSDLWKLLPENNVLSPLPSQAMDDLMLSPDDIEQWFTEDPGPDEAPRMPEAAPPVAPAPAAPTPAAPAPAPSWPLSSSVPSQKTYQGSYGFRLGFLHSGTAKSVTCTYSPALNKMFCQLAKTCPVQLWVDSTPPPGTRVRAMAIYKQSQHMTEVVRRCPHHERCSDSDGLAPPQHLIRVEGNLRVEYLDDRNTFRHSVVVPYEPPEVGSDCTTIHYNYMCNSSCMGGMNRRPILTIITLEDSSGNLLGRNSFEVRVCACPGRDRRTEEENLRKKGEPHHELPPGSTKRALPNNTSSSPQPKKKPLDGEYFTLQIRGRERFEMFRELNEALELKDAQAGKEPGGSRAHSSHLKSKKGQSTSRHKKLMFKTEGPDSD

SMILES	activation [1]	Potency [2]	Potency [3]	Potency [4]	Potency [5]	Potency [6]	Potency [7]	Potency [8]	Potency [9]	Potency [1]	activity change, negative = inhibition [2]	activity change, negative = inhibition [3]
O=C([C@@H](Cc1cccc(C(F)(F)F)c1)NS(=O)(=O)c1cc(F)c2c(c1)CCNC2)N1CCCC1	-6.33%	inactive	inactive	11.8 µM (active)	20.9 µM (active)	inactive	inactive	inactive	–	–	–	–
CC[C@@](C)(Nc1ccnc(-c2c[nH]c3ncccc23)n1)C(=O)NCC(F)(F)F	18.8%	inactive	inactive	–	14.8 µM (active)	6.61 µM (active)	–	–	14.8 µM (active)	–	–	–
CC(C)Nc1cc(C(F)(F)F)cc2nc(NC(=O)c3cccnc3)nn12	-46.7% and -1.43%	inactive	inactive	–	–	inactive	inactive	inactive	–	–	–	–
Cc1ccc(NC(=O)c2ccc(CN3CCNCC3)cc2)cc1Nc1nccc(-c2cccnc2)n1	-16.1%	inactive	inactive	–	18.6 µM (active)	–	–	23.5 µM (active)	2.63 µM (active)	–	–	–
Cc1ccc(Nc2nccc(N(C)c3ccc4c(C)n(C)nc4c3)n2)cc1S(N)(=O)=O	13% and -7.12% and -16.1%	inactive	inactive	–	5.25 µM (active)	18.6 µM (active)	18.6 µM (active)	18.6 µM (active)	6.61 µM (active)	–	–	–
COc1cc(N2CCC(N3CCN(C)CC3)CC2)ccc1Nc1ncnc(Nc2ccccc2S(=O)(=O)C(C)C)n1	–	inactive	inactive	–	–	–	18.6 µM (active)	10.5 µM (active)	9.34 µM (active)	24.3 µM (active) and 26.9 µM (active)	–	–
CCC(=O)N1CCN(c2ccc(-n3c(=O)ccc4cnc5ccc(-c6cnc7ccccc7c6)cc5c43)cc2C(F)(F)F)CC1	41.3%	–	–	–	–	0.0091 µM (active)	–	–	–	–	-6.8% [at 11.2 µM]	3.25% [at 11.2 µM]
Cc1cc(C(=O)Nc2cc(Oc3ccc4nc(NC(=O)C5CC5)cn4n3)ccc2C)n(C)n1	–	inactive	inactive	–	14.8 µM (active)	9.34 µM (active)	–	9.34 µM (active)	–	16.9 µM (active)	–	–
COc1cc2ncnc(-n3nc(-c4ccccn4)nc3N)c2cc1OC	13.4%	inactive	inactive	–	1.48 µM (active)	4.68 µM (active)	4.17 µM (active)	6.61 µM (active)	2.35 µM (active)	–	–	–
COC(=O)/C=C/C(=O)N(O)CCCCNCc1ccc(COC(=O)Nc2cccc3ccccc23)cc1	–	inactive	inactive	–	–	–	8.33 µM (active)	8.33 µM (active)	5.9 µM (active)	26.9 µM (active)	–	–
CN(C)C(=O)c1cc2cnc(Nc3ccc(N4CCNCC4)cn3)nc2n1C1CCCC1	15.2%	inactive	inactive	–	–	inactive	inactive	inactive	inactive	–	–	–
CS(=O)(=O)N1CCc2c(-c3cnc(N)nc3)nc(N3CCOCC3)nc21	26%	inactive	inactive	–	4.68 µM (active)	0.662 µM (active)	–	–	–	–	–	–
NS(=O)(=O)c1ccc(Nc2nc(OCC3CCCCC3)c3[nH]cnc3n2)cc1	-24.8%	inactive	inactive	–	3.32 µM (active)	10.5 µM (active)	–	–	–	–	–	–
CC(O)c1cc(C(=O)N[C@@H](C)Cn2ccc(-c3ccc(C#N)c(Cl)c3)n2)n[nH]1 (some centres undefined)	1%	inactive	inactive	–	inactive	inactive	16.6 µM (active)	inactive	–	–	–	–
CS(=O)(=O)c1ccc(-c2cnc(N)c(C(=O)Nc3ccccc3)n2)cc1	-13%	inactive	inactive	–	7.42 µM (active)	–	4.68 µM (active)	5.9 µM (active)	–	–	–	–
CS(=O)(=O)N1CCN(Cc2cc3nc(-c4cccc5[nH]ncc45)nc(N4CCOCC4)c3s2)CC1	-25.9%	inactive	inactive	–	2.09 µM (active)	0.468 µM (active)	–	–	–	–	–	–
Cc1ccccc1-n1nc(-c2c(-c3ccc(F)cc3)nn3c2NC[C@@H](CO)C3)ccc1=O	2.68%	inactive	inactive	–	inactive	–	inactive	inactive	inactive	–	–	–
NC1CCC(N[C@@H]2C[C@H]2c2ccccc2)CC1 (some centres undefined)	3.67% and 27.6%	inactive	inactive	–	–	0.0019 µM (active)	inactive	inactive	–	–	–	–
CC(C)(N)c1ccc(-c2nc3ccccc3nc2-c2ccccc2)cc1	25%	inactive	inactive	–	–	–	20.9 µM (active)	–	16.6 µM (active)	–	–	–
CC(C)(CNC(=O)c1cccc(-c2noc(C(F)(F)F)n2)c1)c1coc(-c2ccccc2)n1	-0.477%	inactive	inactive	–	23.5 µM (active)	inactive	11.8 µM (active)	–	–	–	–	–
C[C@@H](N)c1ccc(C(=O)Nc2ccnc3[nH]ccc23)cc1	21.5%	inactive	inactive	–	3.72 µM (active)	–	16.6 µM (active)	14.8 µM (active)	–	–	–	–
Nc1ccn([C@@H]2C(F)=C(CO)[C@@H](O)[C@H]2O)c(=O)n1	0.893% and -30.2%	inactive	inactive	–	0.235 µM (active)	0.662 µM (active)	–	–	–	–	–	–
